# Screening data deposited in PubChem by National Center for Advancing Translational Sciences (NCATS).
# In the library only some 6% were active in any assay of this set; here they are far more common.
# DRD3 agonist = D3 dopamine receptor (human) agonism | P35462 | D3R DiscoveRx beta-arrestin cells, luminescence, 90 min | max activation, % | 410,000 compounds, 0.58% hits; in the data active = max activation above about 30%; also: 0% is about no effect
# Target sequence (P35462 whole entry, looked up): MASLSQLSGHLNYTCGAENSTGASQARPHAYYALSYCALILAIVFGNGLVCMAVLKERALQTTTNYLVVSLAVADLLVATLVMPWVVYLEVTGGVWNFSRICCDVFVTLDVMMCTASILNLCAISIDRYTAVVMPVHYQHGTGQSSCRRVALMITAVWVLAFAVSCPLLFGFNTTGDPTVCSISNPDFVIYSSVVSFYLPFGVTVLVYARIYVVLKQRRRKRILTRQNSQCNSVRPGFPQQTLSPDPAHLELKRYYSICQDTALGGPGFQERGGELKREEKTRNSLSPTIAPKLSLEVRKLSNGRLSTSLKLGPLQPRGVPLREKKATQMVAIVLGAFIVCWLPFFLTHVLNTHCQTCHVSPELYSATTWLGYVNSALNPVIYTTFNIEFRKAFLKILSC
#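 Cells at 1500/well, incubated overnight, then treated with pinned compounds (dopamine as control) for 90 min at 37 degrees C. DiscoveRx reagent added for 30 - 60 minutes at room temperature; luminescence read.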
# DRD3 antagonist = blocks the human D3 dopamine receptor | 360,000 compounds, 2.5% hits | P35462 | D3R cells, DiscoveRx beta-arrestin luminescence, antagonist mode; hits give low values | max response, negative = inhibition, %; in the data active = max response below about -50%; inconclusive = no clear call, values can overlap the other calls; also: % is scaled to controls: 0 for no effect and ±100 for the full control effect
#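 Cells expressing the human receptor were seeded at 1500 cells/well, incubated overnight at 37 degrees C in 5% CO2, then exposed to library compounds with dopamine controls for 90 minutes at 37 degrees C before luminescent detection.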
# D1 antagonist = blocks dopamine activation of the human D1 receptor; HEK293 TREx D1 cells, calcium flux, dopamine EC80; hits give low values; activity change, negative = inhibition, % at 10 µM; AID 504652; 360,000 compounds, 3.2% hits; in the data active = activity change below about -30%; also: % is scaled to controls: 0 for no effect and ±100 for the full control effect
#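 Allosteric or orthosteric antagonism assessed as attenuation of the calcium response to EC80 dopamine, added 180 s after compound, in induced HEK293 Trex D1 cells loaded with no-wash calcium dye.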
# D1 ag = activates the human D1 dopamine receptor | P21728 | HEK293 T-REx D1 cells, calcium flux, agonist mode | activation, % at 2 µM | 360,000 compounds, 1% hits; in the data active = activation above about 30%; also: 0% is about no effect
#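 Inducible HEK293 T-REx D1 cells, force-coupled to calcium signalling, were plated at 4000 cells/well with tetracycline and held overnight at 30 C. After no-wash calcium dye loading, compound-evoked calcium rise over 180 s flagged agonists.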
# D1 potentiator = human D1 dopamine receptor positive modulation. P21728. HEK293 TREx D1 cells, calcium flux, dopamine EC20 potentiation. potentiation, % at 10 µM. 360,000 compounds, 0.036% hits; in the data active = potentiation above about 30%; also: 0% is about no effect
# Chronic BCR inh = blocks chronic active B-cell receptor signaling; ABC-DLBCL IkBa-CBG/CBR reporter, luminescence ratio, 4 h; Potency, µM (highest dose often 46.1 µM), without a hit: at the highest dose activity change, negative = inhibition, usual class: inhibitors; 340,000 compounds, 0.05% hits; active = well fitted inhibition curve with a large enough effect in the signal ratio, with a control signal flat, not every such curve was filed as active; inconclusive = small, poorly fitted or top-dose-only effect, or effect the other way, or a change in a side signal; the % refers to the signal ratio;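 also: potency is read from the fitted curve at half-maximal effect; plate controls were basal doxycycline-induced cells for no effect and cells given 10 µM MG132 for full effect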
#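 Doxycycline induced both beetle luciferases in TMD8 lymphoma cells; IKK-driven degradation limits the IkappaBalpha-fused green signal, while red luminescence normalises for cell number and nonspecific effects. Compounds tested up to 46 uM, 4 hrs.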
# The depositor's hits bear a star; ? = inconclusive; · = no result shown.
SMILES,DRD3 agonist,DRD3 antagonist,D1 antagonist,D1 ag,D1 potentiator,Chronic BCR inh
CC(NC(=O)c1ccc2c(c1)OCO2)c1ccccc1 (centres undefined),-4.0,-17.3,-6.3,3.8,-7.0,4.2%
COC(=O)Nc1ncc(CN2CCC(c3ccccc3)CC2)s1,9.7,-54.3*,1.0,0.8,-2.5,-10.7%
Cn1c(O)c(/C=C2\C=Nc3ccccc32)sc1=Nc1ccc(C(=O)O)cc1,-15.2,-12.9,-5.3,1.8,-3.4,-2.3%
CC(=O)NN1C(=O)/C(=C\c2ccc(O)cc2)SC1=S,-1.4,0.0,-8.0,14.9,-4.3,?
CN(C(=O)c1cc(-c2ccccc2O)on1)c1ccccc1,3.7,·,-8.7,4.9,2.0,·
CN1CCN(c2ccccc2/C=N/NC(=O)c2cccnc2)CC1,-17.7,-50.1*,-9.5,3.4,0.5,2.4%
Cc1ccccc1OCc1nc2ccccc2c(=O)n1/N=C/c1cccc([N+](=O)[O-])c1,4.9,-11.4,-32.0*,3.0,-4.0,?
Cc1nc(-c2ccc(S(=O)(=O)NCc3ccc(N(C)C)cc3)cc2)co1,3.1,·,19.2,5.6,-3.8,·
Cc1ccc2c(CC(=O)OC(C)C(=O)NCc3ccc4c(c3)OCO4)coc2c1 (centres undefined),-0.7,45.7,-32.3*,9.1,-3.4,-0.6%
C[C@H](NC(=O)c1nc[nH]c1C(=O)NCC(=O)OCc1ccccc1)C(=O)OCc1ccccc1,3.5,49.5,-5.1,4.8,-0.2,-0.6%
Cc1ccc(OCC(=O)N(Cc2ccc(Cl)cc2)Cc2ccco2)cc1C,6.9,·,6.1,22.5,-0.5,·
Cc1oc2cc3oc(=O)c(CCC(=O)NC4CC4)c(C)c3cc2c1C,79.5*,78.2,-6.9,1.7,6.7,-8.1%
COCCNC(=O)c1ccc2c(=O)n(CCOC)c(SCC(=O)c3c[nH]c4ccccc34)nc2c1,5.5,·,-21.1,2.9,-2.8,·
O=C(NN1C(=O)/C(=C/c2ccc(O)c(O)c2)SC1=S)c1ccccc1,10.6,-63.0*,11.7,25.6,1.1,?
O=C(COC(=O)c1ccc(O)cc1)Nc1ccc(S(=O)(=O)N2CCCC2)cc1,0.7,-0.1,·,·,·,?
O=C(Cn1sc2ccccc2c1=O)Nc1ccc(F)cc1,-17.2,-77.5*,·,·,·,·
COc1ccc(CNC(=O)CSc2nc(-c3ccc(OC)c(OC)c3)cc(C(F)(F)F)n2)cc1,6.5,·,0.2,2.5,-0.9,·
COc1cc(CC(=O)OCC(=O)N2CC(=O)Nc3ccccc32)cc(OC)c1OC,-0.8,-13.2,-32.7*,0.7,-4.1,0.7%
CC(C)C[C@H]1CNC(=S)N1C[C@H]1CCCN1C[C@H](CC(C)C)N1C[C@H](Cc2ccc(O)cc2)N(CC2CCCCCC2)C1=S,10.9,0.0,·,·,·,·
Cc1ccc(OCC(=O)Nc2ccc(S(=O)(=O)N3CCN(C)CC3)cc2)cc1,1.1,-2.5,-23.7,11.2,-10.2,2.0%
CC(Oc1ccc(Br)cc1Cl)C(=O)Nc1ccncc1 (centres undefined),4.9,12.3,-34.5*,14.9,-6.0,-13.4%
O=C(N/N=C/c1cc(Cl)cc([N+](=O)[O-])c1O)c1cccc(S(=O)(=O)N2CCOCC2)c1,-36.8,-93.0*,12.9,2.0,1.0,17.5%
CC(C)c1ccc(/C=C/C(=O)Nc2nn[nH]n2)cc1,·,·,-30.6*,2.8,-3.8,7.8%
O=C(NCCCN1CCOCC1)c1cccs1,-4.6,30.2,-34.6*,8.0,6.0,?
CSc1ccc2c(c1)C(N1CCN(C)CC1)Cc1ccccc1S2 (centres undefined),-81.4,-83.6*,-86.9*,23.6,-2.5,?
